According to PubChem BioAssay AID540256 (National Center for Advancing Translational Sciences (NCATS), 2011):
Screen size: about 300,000 compounds; about 3,700 (1.2%) were called active. A call without a number means that no potency is given here. Inconclusive results (about 20%) are left out. The call rests on the fitted dose curve; tested in HEK293 cells. For the sample, actives were picked, then their nearest neighbours and some compounds at random.

assay: qHTS for Inhibitors of binding or entry into cells for Lassa Virus; details: Lassa virus pseudotype entry inhibition, cell reporter; series mostly up to 37.9 µM; further: nearly all actives have a fitted effect of over 50% in size
Potency means the concentration at half of the fitted maximal effect.

Structure (SMILES) | Potency
c1ccc2c(c1)C(=NC1CCCCC1)NC2=NC1CCCCC1 | 13 µM (active)
CN(O)C(=S)c1ccccc1 | 6.31 µM (active)
COC(=O)c1ccccc1NC(=O)c1ccc(COc2ccccc2Cl)o1 | inactive
Cc1ccccc1NC(=O)NNC(=O)OC(C)(C)C | inactive
Cc1c(NC(=O)C(C)OC(=O)c2c3c(nc4ccccc24)CCC(C)C3)c(=O)n(-c2ccccc2)n1C (stereo not drawn) | inactive
COc1ccc(/C=C(\NC(=O)c2ccc(OCC(C)C)cc2)C(=O)OCc2ccco2)cc1 | 12.6 µM (active)
CN(C)C(CNC(=O)c1cc2ccccc2o1)c1ccccc1 (stereo not drawn) | inactive
O=c1c(-c2cccc(Cl)c2)c[nH]n1-c1ccccc1 | inactive
COc1ccccc1N(C)S(=O)(=O)c1ccc(Cl)c(C(=O)Nc2ccncc2)c1 | inactive
CC(C)Sc1nc(N)nc2c1ncn2C1OC(CO)C(O)C1O (stereo not drawn) | inactive
Cc1cccc(N2CCN(c3ccc(C(=O)O)cc3NC(=O)c3ccccc3F)CC2C)c1 (stereo not drawn) | inactive
O=C(CN1C(=O)c2ccccc2S1(=O)=O)N1CCc2ccccc21 | 0.259 µM (active)
O=C(Cc1ccc([N+](=O)[O-])cc1)NCCc1ccc2c(c1)OCO2 | inactive
O=C(c1cn(-c2ccccc2)nc1-c1cc2ccccc2oc1=O)N1CCOCC1 | inactive
Cc1cccc(Cn2c(N3CCN(c4ccccc4)CC3)nc3c2c(=O)n(C)c(=O)n3C)c1 | 5.8 µM (active)
O=C(Nc1ccccc1F)c1ccc2c(c1)OCO2 | inactive
N=C1c2ccccc2-c2ccccc21 | inactive
N#CCc1c[nH]c2ccc([N+](=O)[O-])cc12 | inactive
O=C(COC(=O)c1ccc2c(c1)OCCO2)NCc1ccccc1Cl | inactive
O=C(Nc1c(Br)cc2c(c1Br)Cc1cc([N+](=O)[O-])ccc1-2)C(Cl)Cl | inactive
CC(=O)c1cc(C#N)c(N2CCCCC2)nc1C | inactive
CCCCCOC(=O)NCCOC(=O)Nc1ccc(C(=O)OCC)cc1 | 1.03 µM (active)

Structure (SMILES) | Potency
O=C(c1ccc(F)cc1)c1c[nH]c(C(=O)NCc2cccnc2)c1 | inactive
O=C(Nc1cc(S(=O)(=O)N2CCCCC2)ccc1Cl)C1COc2ccccc2O1 (stereo not drawn) | inactive
Cc1[nH]c2ccccc2c1C(=O)C(C)Sc1nnc(C2CC2)o1 (stereo not drawn) | inactive
CC(C)Cn1cnc2c1c(=O)n(CC(=O)NN)c(=O)n2Cc1ccccc1 | inactive
CC1CCN(C(=O)CCc2nnc3ccc(NCc4ccco4)nn23)CC1 | inactive
O=C(O)c1cnn2c(C(F)(F)F)cc(-c3ccccc3)nc12 | inactive
Cc1nc(N2CCOCC2)c2c(C)c(C(=O)Nc3ccc(C(F)(F)F)cc3)sc2n1 | 2.24 µM (active)
Cc1ccc(S(=O)(=O)N2CCC(=O)N([C@H](COCc3ccccc3)C(C)C)CC2)cc1 | inactive
CSCCC1NC(=O)N(CC(=O)Nc2cccc(S(=O)(=O)N3CCCCCC3)c2)C1=O (stereo not drawn) | inactive
CCC[C@@H]1C[C@@]1(CCC)[C@@H](NC(=O)c1ccccc1)c1ccc(C(=O)OC)cc1 | inactive
COC(=O)CNC(=O)c1ccc(OC2CCN(C(=O)C3CC3)CC2)cc1 | inactive
COc1ccccc1N1CC(C(=O)Nc2nnc(SCC(=O)NCC3CCCO3)s2)CC1=O (stereo not drawn) | inactive
N#C/C(=C\c1ccc(O)c(O)c1)C(=O)NCc1ccccc1 | inactive
O=C(COC(=O)C1CCCO1)Nc1nc(-c2ccc(F)cc2)cs1 (stereo not drawn) | inactive
CN(Cc1cnccn1)C(=O)c1cc(COc2cccc(C(F)(F)F)c2)on1 | inactive
O=C(Nc1ccccc1C(=O)Nc1ccncc1)c1ccc([N+](=O)[O-])cc1 | inactive
NS(=O)(=O)c1ccc(N=Nc2c(=O)[nH]c3ccc4[nH]cccc4c23)cc1 | 0.628 µM (active)
Cc1ccc(S(=O)(=O)N(CC(=O)Nc2cccc([N+](=O)[O-])c2)Cc2ccc(Cl)cc2)cc1 | inactive
C=CCNC(=O)c1ccc(C)c(Br)c1 | inactive
Cc1nc(C)c(C(=O)N(c2ccc(C)c(C)c2)C(C(=O)NCc2ccco2)c2ccccc2)s1 (stereo not drawn) | 4.61 µM (active)
NC1=NOC(=O)C1C1CCCCC1 (stereo not drawn) | inactive
Cc1ccc(-c2noc(CCC(N)=O)n2)cc1 | inactive

Structure (SMILES) | Potency
CC(C)(C)C(=O)Nc1cccc(-c2ccc[nH]2)n1 | inactive
Cc1cccc(C(=O)NNC(=O)CSc2nnc(C(C)C)n2C)c1 | inactive
COc1cc2c(cc1OC)CN(C(=O)c1cc(S(=O)(=O)N3CCCCC3)ccc1Cl)CC2 | inactive
COc1ccccc1C(=O)Nc1ccccc1C(=O)Nc1ccccc1 | inactive
O=C(Cn1cnc2ccccc2c1=O)NNC(=O)c1ccccc1F | inactive
Cc1cc(C)cc(NC(=O)COc2coc(CN3CCN(c4ccccc4)CC3)cc2=O)c1 | inactive
Cn1cc(/C=C/c2nc3ccccc3c(=O)n2-c2cccc([N+](=O)[O-])c2)c2ccccc21 | inactive
CCCCOc1ccc(C(=O)NCc2ccncc2)cc1 | inactive
CCC1([N+](=O)[O-])COC(c2ccc(C(C)C)cc2)OC1 (stereo not drawn) | inactive
COc1cc2c(cc1OC)C(Cc1cc(OC)c(OC)cc1[N+](=O)[O-])=NCC2 | inactive
Cn1c2ccccc2c2c(C(=O)N3CCN(c4ccc(F)cc4)CC3)cn(C3CCCC3)c(=O)c21 | 10 µM (active)
CCCCOc1ccc(-c2nnc(-c3ccco3)o2)cc1 | inactive
O=C1CCN(C(=S)NCCc2ccccc2)CC1 | inactive
CCN(c1ccccc1)S(=O)(=O)c1ccc(C(=O)Nc2nccs2)cc1 | inactive
O=C(Nc1cccc([N+](=O)[O-])c1)c1ccc2c(c1)OCO2 | inactive
O=C(CCNC(=O)c1ccccc1Cl)NN=Cc1ccco1 | inactive
O=C(c1ccc(Cl)c(S(=O)(=O)N2CCCCC2)c1)N1CCCCCC1 | inactive
Cc1c(CCO)c(=O)n(-c2ccccc2)n1S(=O)(=O)c1ccc(F)cc1 | inactive
COc1ccc2c(c1)c(=Cc1ccc(N(C)C)cc1)c1cc(-c3ccccc3)[n+](C)n12 | 8.91 µM (active)
Cc1ccc(NC(=O)C(C)OC(=O)C2CC3CCCC(C2)C3=O)cc1S(=O)(=O)N1CCOCC1 (stereo not drawn) | inactive
Cc1ccc(S(=O)(=O)N2CCCCC2)cc1C(=O)N(C)CC(=O)Nc1cccc(F)c1 | inactive
O=C(Nc1ccc(Cl)c(Cl)c1)c1ccccc1NC(=O)C1CC=CCC1C(=O)O (stereo not drawn) | inactive

Structure (SMILES) | Potency
Cc1ccc(S(=O)(=O)c2nc(-c3cccs3)oc2NCc2cccnc2)cc1 | inactive
O=C(Cc1ccccc1Cl)N1CCOCC1 | inactive
O=C1c2ccccc2C(=O)C1C(=O)C1CC1 | inactive
CCN(CC)S(=O)(=O)c1ccc2[nH]cc(C(=O)NCCc3ccccc3)c(=O)c2c1 | 0.224 µM (active)
CCCCN1C(=O)c2[nH]nc(-c3ccccc3O)c2C1c1cccc(OCc2ccccc2)c1 (stereo not drawn) | 1.58 µM (active)
CCOC(=O)N1CCN(C(=O)C(=O)Nc2sc3c(c2C#N)CC(C)(C)OC3)CC1 | inactive
O=C(CC1SC(=Nc2ccccc2F)N(CCN2CCOCC2)C1=O)Nc1ccc(F)cc1F (stereo not drawn) | 11.2 µM (active)
Cc1cc(S(=O)(=O)Nc2ccc(C(=O)NCC(c3ccco3)N3CCCC3)cc2)ccc1F (stereo not drawn) | inactive
Cc1ccc(CSCC(=O)N(C)CC(=O)Nc2ccc(C)cc2)cc1 | inactive
CC(=O)c1ccc(S(=O)(=O)N2CCN(c3nc4c(C)c(C)ccc4cc3C#N)CC2)cc1 | 18.3 µM (active)
O=C(CN1CCC(NC(=O)Nc2ccccc2)CC1)Nc1cccc([N+](=O)[O-])c1 | inactive
O=C1CCc2cc(S(=O)(=O)Nc3ccc(C(F)(F)F)cc3)cc3c2N1CC3 | inactive
O=C(NCc1ccc(Cl)cc1)C(=O)NCC1CCCN1S(=O)(=O)c1cccs1 (stereo not drawn) | inactive
CC(C)OC(=O)c1ccc(NCc2cc(O)ccc2O)cc1Cl | 10 µM (active)
CN(c1ccccc1)S(=O)(=O)c1cccc(NC(=O)Cc2c(F)cccc2Cl)c1 | 11.2 µM (active)
CC1C(=O)N(Cc2cn(Cc3ccco3)nn2)CCS(=O)(=O)N1Cc1ccc(-c2cccc(CO)c2)cc1 (stereo not drawn) | inactive
COc1ccc(Nc2nc(-c3ccccc3)cs2)cc1 | 20.6 µM (active)
Cc1nnc(SCC(=O)N2CCc3ccccc3C2)s1 | inactive
Cc1ccc(C)c(NC(=O)CN(C)C(=O)COc2ccc3ccccc3c2)c1 | inactive
CCn1nnc2cc(C(=O)Nc3ccc(C(=O)OC(C)C)cc3)ccc21 | inactive
Cc1noc(COc2ccccc2OCC(O)CNC(C)(C)C)n1 (stereo not drawn) | inactive
COc1cc(/C=C/c2ccc(/C=C/c3cc(OC)c(OC)c(OC)c3)cc2)cc(OC)c1OC | 11.2 µM (active)

Structure (SMILES) | Potency
Cc1noc(C)c1/C=N/Nc1ccc2ccccc2n1 | inactive
O=S(=O)(c1ccc(Br)cc1)c1nc(-c2ccccc2)oc1NCc1cccnc1 | inactive
CCCCN1CC(COc2ccccc2)Oc2cccc(F)c2S1(=O)=O (stereo not drawn) | inactive
CCOc1cc(N2CCOCC2)c(OCC)cc1NC(=O)COc1cccc2cccnc12 | 6.31 µM (active)
Cc1nnc(SCC(=O)NCc2ccccc2)s1 | inactive
c1ccc(C(=NNc2nc3ccccc3s2)c2ccccn2)cc1 | 12.6 µM (active)
O=C(CCC1CCCCC1)Nc1cc(C(F)(F)F)ccc1N1CCOCC1 | inactive
CC(=O)c1ccc(OCCCC(=O)Nc2ccc(C)c(S(=O)(=O)N3CCOCC3)c2)cc1 | inactive
O=C(Nc1ccccc1F)c1cc(S(=O)(=O)N2CCCCC2)cs1 | 20.6 µM (active)
O=C(Nc1ccccc1Cl)c1ccc2nsnc2c1 | inactive
COc1ccc(Cc2nnc(N/N=C/c3ccccc3O)[nH]c2=O)cc1OC | 3.98 µM (active)
CC(C(=O)NC1CCCC1)N1CCN(S(=O)(=O)c2ccccc2Cl)CC1 (stereo not drawn) | inactive
COc1cc(NC(=O)c2ccc(-c3csc(C)n3)cc2)c(OC)cc1Cl | inactive
CCCCOc1ccc(C(=O)NN2CCN(C)CC2)cc1 | inactive
CCOc1nc(-c2ccc(OC)cc2)ccc1-c1noc(-c2cc(OC)c(OC)c(OC)c2)n1 | inactive
O=C(COc1ccc2oc3c(c2c1)CCCC3)Nc1ccccn1 | inactive
Cc1ccc(SCC(=O)N2CCN(c3ccc(F)cc3)CC2)cc1 | inactive
Cc1cc(C)c(-c2n[nH]c3c2C(c2ccccc2F)N(CCO)C3=O)c(O)c1 (stereo not drawn) | inactive
CCOc1cc(N2CCOCC2)c(OCC)cc1NC(=O)c1cc(C)nc2ccccc12 | inactive
Cn1cc(S(=O)(=O)N2CCCCCC2)cc1C(=O)N1CCN(c2ccc(F)cc2)CC1 | inactive
